Results filed as inconclusive are left out. The source made the active and inactive calls. Rule for the calls: active = hit-call score of the fitted dose curve at least 0.9, where 1 is the maximum; inconclusive = response in the unintended direction; inactive = score below 0.9.
Tests used:
[1] = CCTE_Mundy_HCI_hN2_NOG_NeuriteCount: CCTE's Neurite Outgrowth Assay in human hN2 cells for Neurite Count, Mundy Lab (AID 2284219)
Method in brief: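 In this morphology assay, hNP1-derived neurons received test chemical 2 h post-plating and were fixed two days later in warm paraformaldehyde/sucrose containing Hoechst 33342. Neurites, labelled by rabbit anti-βIII-tubulin (1:800) and Alexa Fluor-488 (1:500), were counted automatically.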

[2] = CCTE_Mundy_HCI_hN2_NOG_NeuriteLength: CCTE's Neurite Outgrowth Assay in human hN2 cells for Neurite Length, Mundy Lab (AID 2284220)
Method in brief: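 Plate hNP1-derived neurons, then add chemical 2 h later as a 1/10 dilution. Stain with anti-βIII-tubulin then Alexa Fluor-488 secondary, and image automatically to measure neurite length.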

[3] = CCTE_Mundy_HCI_hN2_NOG_NeuronCount: CCTE's Neurite Outgrowth Assay in human hN2 cells for Neuron Count, Mundy Lab (AID 2284221)
Method in brief: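 Read-out is the number of betaIII-tubulin-positive neurons imaged by automated high-content analysis, with DMSO as negative control.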

| Structure (SMILES) | outcome [1] | outcome [2] | outcome [3] |
| --- | --- | --- | --- |
| O=P1(N(CCCl)CCCl)NCCCO1 (stereo not given) | inactive | inactive | – |
| CCC1(c2ccccc2)C(=O)N=C(O)NC1=O (stereo not given) | inactive | inactive | inactive |

— PubChem BioAssay (EPA / NIEHS)
